Molecules are shown by their SMILES. In all, about 1,000 compounds went through this assay and about 200 (20%) were called active. These entries were drawn from the full list. Results with a measured potency or affinity are listed apart. A number with no mark means an inactive call. Rule as the data show it: active = inhibition above about 55%; inactive = the rest.

The target in this test is Dual specificity protein phosphatase 3 (Homo sapiens) (UniProt P51452). Description: VHR1 phosphatase inhibitors, biochemical (AID 1878). Conditions: recombinant VHR phosphatase, fluorogenic substrate; at 13.3 µM; stronger effect = higher value.
Sequence of Dual specificity protein phosphatase 3 (Homo sapiens) (P51452 whole entry, looked up): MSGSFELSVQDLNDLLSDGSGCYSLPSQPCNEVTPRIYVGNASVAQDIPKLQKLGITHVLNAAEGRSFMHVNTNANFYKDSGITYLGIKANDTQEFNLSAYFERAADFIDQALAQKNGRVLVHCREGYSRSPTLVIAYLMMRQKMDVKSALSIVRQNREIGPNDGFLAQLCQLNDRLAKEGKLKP
The inhibition is the relative decrease from the control value, in per cent. For the compound `O=C(Cn1c(=O)c2cccn2c2ccccc21)NCCCN1CCCCC1`, the inhibition is 2%.
With `Cc1ccc(N(C(=O)c2snc(C(N)=O)c2N)C(CC(C)C)C(=O)NC2CCCC2)cc1` (stereo not drawn) the figure was 0.9%; with `NC(=S)N/N=C/c1ccc2cccc(OCc3ccccc3)c2n1`, 9.9%.
Take `CC(=O)OC1CC2(C)/C(=N\O)CCC2C2CCc3cc(O)ccc3C12` (stereo not drawn): the inhibition was -5.1%.
With `CC(=O)N1CCN(c2ccc(NCc3cccc4ccccc34)cc2)CC1` the figure was 3.9%; with `O=S(=O)(Nc1ccc(Cl)cc1)c1ccc(N2CCOCC2)c(NC(=S)NCCN2CCOCC2)c1`, 57.1% (active); with `CC(C)C[C@H](NC(=O)C1CC(=O)N(c2ccc3c(c2)OCO3)C1)C(=O)NC1CCCC1` (stereo partly drawn), -5%.
In the case of `CC(=O)N1c2ccc(S(=O)(=O)N(C)CC(=O)Nc3cccc(C)c3)cc2CC1C` (stereo not drawn), the inhibition is -2.3%.
In the case of `CN(C)CCN(CC1CCCN(Cc2ccccc2F)C1)C(=O)Cc1ccccc1F` (stereo not drawn) it was -15.2%; in that of `CC(=O)c1ccc(OCC(=O)N2CCCC(Nc3ccc(C)c(C)c3)C2)cc1` (stereo not drawn), 3.2%.
In the case of `CCN(CC)CCC(=O)N1c2ccccc2CCc2ccc(NC(=O)OC(C)C)cc21` it was 3.9%; in that of `Cn1nc(C(=O)NCCCN2CCCCC2)c2c1-c1ccccc1S(=O)(=O)C2`, -6.6%; in that of `COc1cc(CCC(=O)NCc2ccc3c(c2)OCO3)cc(OC)c1OC`, 0.3%.
With `Cc1ccc2nc(SCC(=O)NCc3ccc(F)cc3)[nH]c2c1`, the inhibition was 19.1%.
In the case of `COc1ccc(Nc2nc(-c3sc(C)nc3C)cs2)c(OC)c1` it was 23%; in that of `CCN(CC)CCCNC(=O)c1oc2ccc3c(c2c1C)C(O)CC(C)(C)O3` (stereo not drawn), -1.6%; in that of `O=C(N/N=C/c1cccc([N+](=O)[O-])c1)c1cc2c(ccc3ccccc32)o1`, 98% (active).
Take `CN(C)c1ccc(NC(=O)Nc2ccc3c(c2)nnn3C)cc1`: the inhibition was 38.6%.
With `COc1ccc2c(c1)c(C(=O)N/N=C/c1ccc(OC)c(OC)c1)c(C)n2C` the figure was -4.6%; with `COc1cccc(CC(NC(C)=O)C(=O)NC2CCN(C(=O)c3ccc(Cl)cc3)CC2)c1` (stereo not drawn), 0.6%; with `COc1ccc(CCNC(=O)CCNC(=O)N2CC(=O)Nc3ccccc32)cc1`, 13.9%.
In the case of `COc1ccc(CN(C)C(=O)c2cccc(NS(=O)(=O)c3ccccc3)c2)cc1F` it was 6%.
In the case of `CCC1CN(C(=O)NCc2ccc(F)cc2)c2ccccc2O1` (stereo not drawn) it was 7.8%.
For the compound `COc1ccc(C(CC(=O)Nc2ncccc2C)N2Cc3ccccc3C2=O)cc1` (stereo not drawn), the inhibition was -9.5%.
In the case of `CSc1ncc(C(=O)Nc2ccccc2C)c(C)n1` it was 6.2%.
As to `COc1ccccc1N1CCN(C2CCCN(C(=O)CCc3cnccn3)C2)CC1` (stereo not drawn), the inhibition is -1.8%.
In the case of `COCCCNC(=O)Cn1cc(/C=C(\C#N)C(=O)NC2CC2)c2ccccc21`, the inhibition was -8.8%.
In the case of `CN(C)CCNC(=O)c1cccc(S(=O)(=O)Nc2ccc(F)cc2)c1` it was -5.8%; in that of `COc1ccc(-c2nn(CCC#N)cc2C(=O)Nc2ccccc2Cl)cc1`, 2.2%; in that of `COc1ccc(N=C2C(=O)Nc3ccc(C)c(Br)c32)cc1`, 7.8%.
On to `CCOC(=O)CCNC(=O)N1CCC(CCC(=O)NCc2ccc(F)cc2)CC1`, for which the inhibition was -0.1%.
In the case of `COc1ccc(CCC(=O)NNC(=O)Nc2ccc(OC)c(OC)c2)cc1` it was 1.3%; in that of `CN(C)c1ccc(C(=S)N2CCN(Cc3ccccc3)CC2)cc1`, 56.8% (active); in that of `Cc1ccc(-n2cccn2)c([C@@H]2C[C@H]3CN(C)C(=O)[C@]34CCCN24)c1`, -6.3%.
With `CCC(CO)(CO)N(CC(=O)Nc1ccc(OC)cc1)CC(=O)Nc1ccc(OC)cc1` the figure was 5.4%.
With `COC(=O)c1ccc(COc2ccc(C(C)(C)C)cc2)o1`, the inhibition was 29.7%.
For `c1ccc(-c2ccnc3nc(N4CCN(c5ccccc5)CC4)nn23)cc1`, the inhibition was 19%.
In the case of `Cc1cc(Br)c(S(=O)(=O)NCc2cccnc2)cc1C` it was 5.2%; in that of `CC(C(=O)Nc1cccc(S(=O)(=O)N2CCOCC2)c1)N1CCN(C)CC1` (stereo not drawn), -1.7%; in that of `COc1ccc(C(=O)N2CCCCCCC2)cc1OC1CCN(C(C)C)CC1`, -3.1%.
In the case of `O=C(O)CCN1C(=O)/C(=C/c2cn(-c3ccccc3)nc2-c2cccs2)SC1=S` it was 98% (active); in that of `CCCCn1nc(NC(=O)CC(C)C)c2cc3cc(OC)ccc3nc21`, 2.1%; in that of `Cc1cc(NC(=O)CCCN2C(=O)/C(=C\c3cccs3)SC2=S)no1`, -12%.
With `O=C(NCCc1cnc[nH]1)Nc1cccc(C(F)(F)F)c1` the figure was -4.7%; with `Nc1c2c(nc3c1CCCC3)CCCC2` (tested in a mixture with another compound), -12.1%.
In the case of `Cc1nc2ccccc2c(=O)n1NC(=O)c1ccccc1`, the inhibition was -2%.
With `CC1=C(C(=O)OCc2ccccc2)C(c2ccc([N+](=O)[O-])cc2)NC(=O)N1C` (stereo not drawn) the figure was 2.8%; with `COc1cccc(-c2ocnc2C(=O)Nc2ccc(N3CCOCC3)cc2N2CCOCC2)c1`, -5.2%; with `CC1CC(C)CN(CCCNC(=O)c2ccc(CNS(=O)(=O)c3ccc(F)cc3)cc2)C1` (stereo not drawn), 2.4%.
`Oc1cccc2ccc(/C=C/c3ccccc3Cl)nc12`: the inhibition was -3.4%.
With `O=C(Nc1ccc2nc3n(c(=O)c2c1)CCCC3)c1ccccc1F` the figure was -11.4%; with `N#Cc1ccc(OS(=O)(=O)c2ccc(-c3ccon3)s2)cc1`, 1.6%.
In the case of `O=C(CCC(=O)c1ccc(F)cc1)NCc1ccccc1C(F)(F)F`, the inhibition was 2.4%.
In the case of `CC1CCCN(CCCNS(=O)(=O)c2ccc3c(c2)CCN3C(=O)C2CC2)C1` (stereo not drawn) it was -6.7%; in that of `CCOc1ccccc1OCCN1CCCC1`, -12.9%; in that of `N=C1/C(=C\c2ccc(-c3ccc(C(=O)O)cc3)o2)C(=O)N=C2SC=C(c3ccccc3)N12`, 97.1% (active).
With `O=C(Nc1ccccc1C(=O)O)c1ccc2c(c1)C(=O)N(c1cccc([N+](=O)[O-])c1)C2=O`, the inhibition is 2.4%.
With `N#Cc1c(-c2cccs2)nc(SCC(=O)c2ccc(Br)cc2)[nH]c1=O` the figure was 95.4% (active).
In the case of `N=C1/C(=C\c2ccc(-c3cccc(C(=O)O)c3)o2)C(=O)N=C2SC=C(c3ccccc3)N12` it was 88.1% (active); in that of `Cc1cccc(NC(=O)c2cc3c(=O)n4ccccc4nc3s2)c1`, 93.3% (active).
With `CCn1c(=O)n(CC)c2cc(N3CCCC3)c(NC(=O)c3ccccc3F)cc21` the figure was -2.4%; with `O=C1CSC(c2cccc([N+](=O)[O-])c2)N1Cc1ccccc1` (stereo not drawn), 3.2%; with `O=C(N=C1SC2CS(=O)(=O)CC2N1c1ccc(F)cc1F)C1CC1` (stereo not drawn), -8.3%.
With `CC(NC(=O)C(=O)N1CCCCC1)C(c1cccs1)N1CCN(C)CC1` (stereo not drawn), the inhibition is -4.5%.
With `CCC1CCCCN1CCCNC(=O)CN1C(=O)COc2ccc(S(=O)(=O)N3CCOCC3)cc21` (stereo not drawn) the figure was 1.2%.
With `Cn1c(C(=O)N[C@@H](Cc2ccccc2)C(=O)O)cc2cc(Cl)ccc21` the figure was 3.5%; with `O=C(NC(=S)Nc1ccc(CN2CCCCC2)cc1)c1cccc(OCc2ccccc2)c1`, -29.4%.
`Cc1ccc(CN2C(=O)CC(Nc3ccc(N4CCOCC4)cc3)C2=O)cc1` (stereo not drawn): the inhibition was 1.9%.
With `CC(=O)c1cccc(CN2CCC(CO)(CCOc3ccccc3)CC2)c1` the figure was -26.7%.
With `O=C(O)CC1OCC=C2CN3CCC45c6ccccc6NC4C1C2CC35` (stereo not drawn) the figure was -2.6%.
With `COc1ccc(/C=N/N=C2/NC(=O)C(CC(=O)O)S2)cc1OCc1ccc(Cl)cc1Cl` (stereo not drawn) the figure was 95.9% (active).
With `COc1cccc(/C=N/Nc2ncnc3c2[nH]c2ccc(C)cc23)c1OC`, the inhibition was 97.6% (active).
Consider `CC(=O)/C=C\c1cn(-c2ncc(C(F)(F)F)cc2Cl)c2ccccc12`, for which the inhibition is -0.4%.
In the case of `Cc1ccc(-c2nnn3c2nc(NCCc2ccc(S(N)(=O)=O)cc2)c2ccccc23)cc1` it was 98.7% (active); in that of `CCc1ccc(/C=C/c2c([N+](=O)[O-])c(=O)n(C)c(=O)n2C)cc1`, 3.6%; in that of `Cc1ccc(S(=O)(=O)/C(C#N)=C/c2c(N3CCOCC3)nc3c(C)cccn3c2=O)cc1`, 3%.
On to `O=P(Cc1ccccc1)(c1ccccc1)c1ccccc1`, for which the inhibition is 6.2%.
`NC(=O)c1ccc(NC(=O)CS(=O)(=O)c2cn(CC(=O)N3CCCCC3)c3ccccc23)cc1`: the inhibition is -15.1%.
With `CCOC(=O)c1ccc(NC(=O)CCS(=O)(=O)Cc2ccccc2)cc1` the figure was 11.4%; with `N#C/C(=C\c1ccc(OCc2ccc(Cl)cc2)cc1)C(=O)Nc1cccc(C(=O)O)c1`, 84.9% (active).
Take `CCN(CC(=O)Nc1ccc2c(c1)OCCO2)C(=O)COc1ccc(C)cc1`: the inhibition is 7.4%.
In the case of `CCOc1ccc(C(=O)Nc2cc3c(cc2N2CCCC2)n(CC)c(=O)n3CC)cc1OCC` it was -0.2%; in that of `Cc1ccc(-n2nc3c(=O)n(CCCC(=O)NCc4ccco4)nc(C)c3c2C)cc1`, -4.7%.
In the case of `COc1ccc(/C=C/C(=O)NC(=S)Nc2cc([N+](=O)[O-])ccc2O)cc1OC` it was 95.7% (active); in that of `COC(=O)[C@@]1(Cc2ccc(F)cc2)[C@H]2c3cc(C(=O)N4CCCC4)n(CCc4ccccn4)c3C[C@H]2CN1C(=O)c1ccccc1`, -0.9%; in that of `Cc1cc(OCC(=O)Nc2ccc(N3CCN(C(=O)c4ccco4)CC3)cc2)cc(C)c1Cl`, 94.6% (active).
With `Cc1ccc(S(=O)(=O)N2CCCCC2)c2nsnc12` the figure was -2%; with `CCOc1ccc(C(=S)N2CCCC2)c(OCC)c1`, -7.2%; with `CCc1nnc(NC(=O)COc2ccc3c(c2)OCO3)s1`, 5.7%.
On to `CC(C)c1nn2c(=O)cc(COc3cccc(NC(=O)c4ccco4)c3)nc2s1`, for which the inhibition is 10.3%.
With `COc1cccc(CNCCc2ccc3c(c2)OCO3)c1OC` the figure was 26.4%; with `COc1ccc(Cl)cc1NC(=O)C/C(C)=N/NC(=O)c1ccc(O)cc1`, -3.4%; with `C/C(N)=C(/C#N)C(=O)COC(=O)c1cc(-c2ccc(Br)cc2)nc2ccccc12`, -2.7%.

Source of the values: PubChem BioAssay AID1878 (Sanford-Burnham Center for Chemical Genomics, 2009).
